Our source for the relative % inhibition values is the supplement of paper PMC3842684.

One assay concerns P. falciparum NF54-pfs16-GFP early (I-III) stage gametocytes. Briefly: relative % inhibition of viable gametocyte number; higher = more gametocytocidal. As to conditions: 0.5 µM; stage: early (I-III) gametocyte; incubation 72 h. In short, it runs like this:
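Relative inhibition was normalised to in-plate vehicle and positive-control wells, with viable gametocytes defined on confocal images as elongated GFP objects whose MitoTracker Red signal exceeded a cut-off. NF54 pfs16-GFP gametocytes, magnet-isolated at early (I/IIa, day 2) or late (day 8) stage, were plated at 10% parasitaemia, 0.1% haematocrit with compound at 5 or 0.5 µM. Plates were incubated 72 h at 37°C, 5% CO2, 5% O2, then stained overnight.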
For `O=C(Nc1ccc(-c2nc3cc4ccccc4cc3[nH]2)cc1)c1cccc(Br)c1`, the relative % inhibition came to 23.2%.
The same measure, in the same setting: the same measure for `COc1ccc2nc(C)cc(Nc3ccc(Cl)cc3)c2c1`: -10.1%.
With `CCCn1c(=N)c(C(=O)NC2CCCCC2)cc2c(=O)n3cccc(C)c3nc21`, the relative % inhibition is 13.4%.
In the case of `COc1cc(OC)c(N(C)C(=O)c2cc3c(s2)-c2ccccc2S(=O)(=O)C3)cc1Cl`, the relative % inhibition was found to be 52.2%.
Same read-out and setting: the same measure for `CCOC(=O)C1=C(C)N=c2sc(=Cc3cc(Cl)ccc3O)c(=O)n2C1c1ccc(OC)cc1` (stereo not drawn): 105%; for `CCN1CCN(Cc2ccc(NC(=O)c3cc4ccc5cccnc5c4[nH]3)cc2)CC1`: 21.1%.
Take `COc1ccc(NC(=O)C2c3ccccc3C(=O)N(CC(C)C)C2c2cccs2)cc1Cl` (stereo not drawn): the relative % inhibition was determined as 42.8%.
Consider `Cc1ccc(-c2cc3c(SCC(=O)Nc4cc(C(F)(F)F)ccc4Cl)nccn3n2)cc1`, for which the relative % inhibition is -5.62%.
The same measure, in the same setting: in the case of `COc1cccc(Nc2nc(NCCO)c3ccccc3n2)c1` it was 0%; in that of `CNCCCNc1ccnc2cc(Cl)ccc12`, 106%.
For `CCOC(=O)c1cnc2ccc(Cl)cc2c1NCCCN(C)C`, the relative % inhibition came out at 3.83%.
With `O=C1c2ccc3c4c(ccc(c24)C(=O)N1CCCCO)C(=O)N(CCCCO)C3=O`, the relative % inhibition is -9.07%.
Regarding `O=C(NC1CCN(Cc2ccccc2)CC1)c1cc(C(=O)NC2CCN(Cc3ccccc3)CC2)cc(C(=O)NC2CCN(Cc3ccccc3)CC2)c1`, the relative % inhibition worked out at 20.3%.
Still for that read-out and setting: the same measure for `CCn1c(SCC(=O)Nc2cc(C(F)(F)F)ccc2Cl)nc2ccccc2c1=O`: 27.2%; for `c1ccc(-c2ccc(-c3nc4ccccc4[nH]3)cc2)cc1`: -4.6%.
For the molecule `O=C(NC1CCN(Cc2ccccc2)CC1)c1cc2nc(-c3ccc(Cl)s3)cc(C(F)(F)F)n2n1`, the relative % inhibition was determined as 3.66%.
Regarding `COc1ccc(C(=O)Nc2ccc(Cl)cc2C(=O)Nc2ccncc2)cc1`, the relative % inhibition was -7.22%.
In the case of `O=C(NC1CCCCC1)C(c1cccs1)N(CCc1ccccc1)C(=O)c1ccco1` (stereo not drawn), the relative % inhibition came out at 0.574%.
Regarding `CCCCOC(=O)c1ccc(Nc2cc(C)nc3ccc(OC)cc23)cc1`, the relative % inhibition was -28.1%.
Consider `COCCn1c(C)nc2ccccc2c1=O`, for which the relative % inhibition amounted to 9.29%.
Take `Oc1ccccc1CN1CCN(C(c2ccccc2)c2ccccc2)CC1`: the relative % inhibition was determined as 13.3%.
Turning to `CCOc1ccc2nc(C)cc(Nc3ccc(N(C)C)cc3)c2c1`, the relative % inhibition was found to be 15.2%.
Turning to `COc1ccc(CNC(=O)c2cc3c(=O)n4ccccc4nc3n(CCc3ccccc3)c2=N)cc1`, the relative % inhibition is 2.74%.
On to `CCOC(=O)c1cnc2c(C)cc(C)cc2c1Nc1ccc(OC)c(OC)c1`, for which the relative % inhibition is 2.37%.
For the molecule `COc1cccc(NC(=O)Cn2c(C)c(C#N)c3ccccc32)c1`, the relative % inhibition came out at 17%.
On the same count and under the same terms, in the case of `Cc1cccc(-n2ncc3c(=O)[nH]c(-n4nc(C)cc4NC(=O)c4cc5ccccc5o4)nc32)c1` it was -5.22%; in that of `CCN(CC)S(=O)(=O)c1ccc(-c2csc(Nc3ccc(C)c(C)c3)n2)cc1`, 28%; in that of `OCCNc1nc(Nc2ccc(Cl)c(Cl)c2)nc2ccccc12`, -6.33%.
Same read-out and setting: in the case of `CCOc1ccc(N2C(N)=NC(N)=NC2(C)C)cc1` it was 3.66%.
As to `CC1CN(C(=O)c2sc3ccccc3c2Cl)CC(C)O1` (stereo not drawn), the relative % inhibition is -11.1%.
`Cc1ccc(C2CC(C(F)(F)F)n3nc(C(=O)N4CCN(C(c5ccccc5)c5ccccc5)CC4)cc3N2)cc1` (stereo not drawn): the relative % inhibition was 3.32%.
Still for that read-out and setting: in the case of `O=C(Cc1ccccc1)NC(c1ccc(Cl)cc1)c1c(O)ccc2ccccc12` (stereo not drawn) it was 14.2%; in that of `O=C(CSc1nccn2nc(-c3ccccc3)cc12)Nc1cc(C(F)(F)F)ccc1Cl`, 3.61%; in that of `COc1ccc2nc(N)nc(C)c2c1`, 15.7%.
As to `Cc1ccc(C)c(-c2csc(Nc3ccc(C)c(C)c3)n2)c1`, the relative % inhibition stood at 9.93%.
For `O=C(NC1CCCC1)c1ccc(N2CCC(NCc3cccc(C(F)(F)F)c3)CC2)cc1`, the relative % inhibition was determined as 2.61%.
Regarding `CCN(CC)CCNc1ccnc2cc(Cl)ccc12`, the relative % inhibition was -1.61%.
On the same count and under the same terms, in the case of `COc1ccc(-c2cc3c(nn2)-c2ccccc2C3=O)cc1` it was -10.8%; in that of `COc1cc(C(=O)Nc2nc3c(cc4c5c(cccc53)CC4)s2)cc(OC)c1OC`, 5.49%.

Staying with this assay, now noted: 5 µM; stage: early (I-III) gametocyte; incubation 72 h.
As to `O=C(Nc1ccc(-c2nc3cc4ccccc4cc3[nH]2)cc1)c1cccc(Br)c1`, the relative % inhibition was determined as 34.5%.
With `COc1ccc2nc(C)cc(Nc3ccc(Cl)cc3)c2c1`, the relative % inhibition is 13.9%.
`CCCn1c(=N)c(C(=O)NC2CCCCC2)cc2c(=O)n3cccc(C)c3nc21`: the relative % inhibition is 24.4%.
Turning to `COc1cc(OC)c(N(C)C(=O)c2cc3c(s2)-c2ccccc2S(=O)(=O)C3)cc1Cl`, the relative % inhibition was 93.9%.
With `CCOC(=O)C1=C(C)N=c2sc(=Cc3cc(Cl)ccc3O)c(=O)n2C1c1ccc(OC)cc1` (stereo not drawn), the relative % inhibition was determined as 108%.
In the case of `CCN1CCN(Cc2ccc(NC(=O)c3cc4ccc5cccnc5c4[nH]3)cc2)CC1`, the relative % inhibition turned out to be 59.1%.
Regarding `COc1ccc(NC(=O)C2c3ccccc3C(=O)N(CC(C)C)C2c2cccs2)cc1Cl` (stereo not drawn), the relative % inhibition came out at 90.9%.
`Cc1ccc(-c2cc3c(SCC(=O)Nc4cc(C(F)(F)F)ccc4Cl)nccn3n2)cc1`: the relative % inhibition was -12%.
Turning to `COc1cccc(Nc2nc(NCCO)c3ccccc3n2)c1`, the relative % inhibition is -12.9%.
The same measure, in the same setting: the same measure for `CNCCCNc1ccnc2cc(Cl)ccc12`: 106%.
`CCOC(=O)c1cnc2ccc(Cl)cc2c1NCCCN(C)C`: the relative % inhibition was determined as 74.3%.
On the same count and under the same terms, the same measure for `O=C1c2ccc3c4c(ccc(c24)C(=O)N1CCCCO)C(=O)N(CCCCO)C3=O`: 4.23%.
The same measure, in the same setting: in the case of `O=C(NC1CCN(Cc2ccccc2)CC1)c1cc(C(=O)NC2CCN(Cc3ccccc3)CC2)cc(C(=O)NC2CCN(Cc3ccccc3)CC2)c1` it was 82%; in that of `CCn1c(SCC(=O)Nc2cc(C(F)(F)F)ccc2Cl)nc2ccccc2c1=O`, 5.95%.
With `c1ccc(-c2ccc(-c3nc4ccccc4[nH]3)cc2)cc1`, the relative % inhibition is -6.39%.
In the case of `O=C(NC1CCN(Cc2ccccc2)CC1)c1cc2nc(-c3ccc(Cl)s3)cc(C(F)(F)F)n2n1`, the relative % inhibition was -15.9%.
Take `COc1ccc(C(=O)Nc2ccc(Cl)cc2C(=O)Nc2ccncc2)cc1`: the relative % inhibition was 22.3%.
On the same count and under the same terms, the same measure for `O=C(NC1CCCCC1)C(c1cccs1)N(CCc1ccccc1)C(=O)c1ccco1` (stereo not drawn): 17.5%; for `CCCCOC(=O)c1ccc(Nc2cc(C)nc3ccc(OC)cc23)cc1`: 70%.
For the molecule `COCCn1c(C)nc2ccccc2c1=O`, the relative % inhibition is 10.1%.
For the molecule `Oc1ccccc1CN1CCN(C(c2ccccc2)c2ccccc2)CC1`, the relative % inhibition is 98.5%.
Still for that read-out and setting: the same measure for `CCOc1ccc2nc(C)cc(Nc3ccc(N(C)C)cc3)c2c1`: -42.1%; for `COc1ccc(CNC(=O)c2cc3c(=O)n4ccccc4nc3n(CCc3ccccc3)c2=N)cc1`: 56.6%.
For `CCOC(=O)c1cnc2c(C)cc(C)cc2c1Nc1ccc(OC)c(OC)c1`, the relative % inhibition was found to be 7.56%.
Consider `COc1cccc(NC(=O)Cn2c(C)c(C#N)c3ccccc32)c1`, for which the relative % inhibition is 45.2%.
The same measure, in the same setting: in the case of `Cc1cccc(-n2ncc3c(=O)[nH]c(-n4nc(C)cc4NC(=O)c4cc5ccccc5o4)nc32)c1` it was 49%; in that of `CCN(CC)S(=O)(=O)c1ccc(-c2csc(Nc3ccc(C)c(C)c3)n2)cc1`, 31.5%.
For `OCCNc1nc(Nc2ccc(Cl)c(Cl)c2)nc2ccccc12`, the relative % inhibition is -11%.
For the molecule `CCOc1ccc(N2C(N)=NC(N)=NC2(C)C)cc1`, the relative % inhibition is -20.1%.
`CC1CN(C(=O)c2sc3ccccc3c2Cl)CC(C)O1` (stereo not drawn): the relative % inhibition is 1.13%.
As for `Cc1ccc(C2CC(C(F)(F)F)n3nc(C(=O)N4CCN(C(c5ccccc5)c5ccccc5)CC4)cc3N2)cc1` (stereo not drawn), the relative % inhibition is 13.2%.
Turning to `O=C(Cc1ccccc1)NC(c1ccc(Cl)cc1)c1c(O)ccc2ccccc12` (stereo not drawn), the relative % inhibition was 104%.
Still for that read-out and setting: in the case of `O=C(CSc1nccn2nc(-c3ccccc3)cc12)Nc1cc(C(F)(F)F)ccc1Cl` it was -9.64%; in that of `COc1ccc2nc(N)nc(C)c2c1`, 24.8%.
`Cc1ccc(C)c(-c2csc(Nc3ccc(C)c(C)c3)n2)c1`: the relative % inhibition was -13.3%.
In the case of `O=C(NC1CCCC1)c1ccc(N2CCC(NCc3cccc(C(F)(F)F)c3)CC2)cc1`, the relative % inhibition amounted to 22.8%.
On to `CCN(CC)CCNc1ccnc2cc(Cl)ccc12`, for which the relative % inhibition came to 100%.
For the molecule `COc1ccc(-c2cc3c(nn2)-c2ccccc2C3=O)cc1`, the relative % inhibition came out at 81.1%.
As to `COc1cc(C(=O)Nc2nc3c(cc4c5c(cccc53)CC4)s2)cc(OC)c1OC`, the relative % inhibition was 13.9%.
